Compound activity from PubChem BioAssay.
A selection: hits, their analogues and other compounds. The true share with any hit is near 2.2%.
MIN6 prolif: inducers of MIN6 beta-cell proliferation, primary screen, ATP luminescence, uHTS. MIN6 cells proliferation, ATPlite luminescence, 48 h; cells starved in 0.2% serum; 100% = growth in 10% serum. proliferation, % at 10 µM. 330,000 tested, 0.29% active;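 active = compounds whose signal lies at least 3.5 SD above the mean of all wells on their plate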
Myeloid diff MLP: induction of myeloid progenitor differentiation, primary screen, cell-based, flow cytometry, MLPCN library; ER-HoxA9 myeloid progenitors, lysozyme-GFP differentiation; calls only at 10 µM; 360,000 tested, 1% active; AID 624256, 2012;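 active = normalized GFP-positive differentiation at or above the plate's own cutoff, the solvent-only control mean plus 3 SD; inconclusive = no clear call, values can overlap the other calls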;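 also: cells exposed to compound for four days before flow analysis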
Cardio protect: cardioprotection against H2O2-induced cell death, primary screen, uHTS, H9c2 cells, ATPLite luminescence; protection from H2O2 cell death, % at 20 µM; H9c2 cardiomyocytes, H2O2 injury protection, 2 h; 360,000 tested, 0.63% active; AID 588492, 2011;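 active = compounds giving at least 50% protection of heart cells from peroxide-induced death in the single-dose screen, raw or plate-pattern-corrected value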
hiPSC survival: enhancers of single-cell hiPSC survival, primary screen, ATPlite luminescence. 100% = ROCK inhibitor wells, 0% = DMSO. survival enhancement, % at 20 µM. 360,000 tested, 0.044% active. AID 602274, 2012; in the data active = survival enhancement above about 18%;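 also: cells exposed to compounds for 16 hours before the ATP read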
ABCB6 inh MLPCN: ABCB6 transporter inhibitors, primary screen, K562-ABCB6 cells, flow cytometry, MLPCN library. ATP-binding cassette sub-family B member 6 (Homo sapiens), Q9NP58. K562-ABCB6 porphyrin accumulation, 1 h; stronger effect = lower value. AID 602162, 2011. 360,000 tested, 0.19% active. fluorescence ratio to DMSO, % at 10 µM;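 active = fluorescence ratio to DMSO below 75%, the collection mean minus 3 SD; inconclusive = too few cells collected in the well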;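 also: signal is porphyrin accumulated inside mitochondria; lower ratio means ABCB6 inhibition with less porphyrin fluorescence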
Target sequence (Q9NP58 whole entry, looked up): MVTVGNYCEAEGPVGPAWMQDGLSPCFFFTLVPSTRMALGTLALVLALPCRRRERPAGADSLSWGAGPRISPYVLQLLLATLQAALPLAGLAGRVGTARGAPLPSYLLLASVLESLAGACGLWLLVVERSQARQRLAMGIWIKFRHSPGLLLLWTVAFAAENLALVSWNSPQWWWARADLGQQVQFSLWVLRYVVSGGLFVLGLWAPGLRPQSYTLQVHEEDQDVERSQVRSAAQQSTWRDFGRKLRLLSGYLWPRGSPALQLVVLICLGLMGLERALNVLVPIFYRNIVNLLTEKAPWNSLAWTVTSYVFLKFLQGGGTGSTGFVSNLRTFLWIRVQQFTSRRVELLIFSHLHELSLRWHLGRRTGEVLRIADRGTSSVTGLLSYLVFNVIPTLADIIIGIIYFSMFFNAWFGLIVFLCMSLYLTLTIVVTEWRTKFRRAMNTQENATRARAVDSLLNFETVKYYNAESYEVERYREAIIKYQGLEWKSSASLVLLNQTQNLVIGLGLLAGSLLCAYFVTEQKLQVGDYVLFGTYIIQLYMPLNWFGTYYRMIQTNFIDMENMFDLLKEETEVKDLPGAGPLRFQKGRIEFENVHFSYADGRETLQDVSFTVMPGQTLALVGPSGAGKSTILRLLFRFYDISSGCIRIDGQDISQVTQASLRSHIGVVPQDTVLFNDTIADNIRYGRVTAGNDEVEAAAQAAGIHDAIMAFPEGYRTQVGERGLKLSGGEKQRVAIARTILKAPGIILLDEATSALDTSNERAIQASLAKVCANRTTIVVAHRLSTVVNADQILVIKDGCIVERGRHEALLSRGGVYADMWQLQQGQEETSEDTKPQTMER
ABCB6 blocker 1: ABCB6 transporter inhibitors, confirmation, K562-ABCB6 cells, flow cytometry, cherry pick 1; 700 tested, under 10 active; shares compounds with ABCB6 inh MLPCN; K562-ABCB6 porphyrin accumulation, 1 h; stronger effect = lower value; ratio response (% of DMSO), % at 10 µM;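 active = repeat-averaged ratio response below 75% of DMSO, the collection mean minus 3 SD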;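 also: median porphyrin fluorescence at 575 nm with 488 nm excitation from mitochondria; lower ratio means less porphyrin signal so ABCB6 inhibition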
A number is an active result; – = inactive; ? = inconclusive; · = not tested or not shown.

SMILES | MIN6 prolif | Myeloid diff MLP | Cardio protect | hiPSC survival | ABCB6 inh MLPCN | ABCB6 blocker 1
CCCN=Cc1sc2ccc(OCC)cc2c1O | – | – | – | – | 74.0 | –
COc1cc(NC(=O)CCCNC(=O)Cn2cnc3sc4c(c3c2=O)CCCC4)cc(OC)c1OC | – | ? | – | – | – | ·
CC1CN(S(=O)(=O)c2ccc(C(=O)Nc3nnc(-c4ccco4)o3)cc2)CC(C)O1 (configuration not stated) | – | – | – | – | – | ·
O=C(Nc1cccc(F)c1)C1CCN(S(=O)(=O)c2cnc[nH]2)CC1 | – | – | – | – | – | ·
CCOc1ccc(OCc2ccc(C(=O)N3N=C(C(F)F)CC3(O)C(F)F)o2)cc1 (configuration not stated) | – | – | – | – | 66.0 | –
O=C(c1ccc(COc2ccc3ccccc3c2)o1)N1N=C(C(F)F)CC1(O)C(F)F (configuration not stated) | – | – | – | – | – | –
S=c1nc(-c2ccccc2)[nH]n1-c1ccccc1 | · | – | – | – | – | ·
Cn1nc(-c2ccccc2)c(CO)c1Oc1ccc(F)cc1 | – | – | – | – | 69.0 | –
Cc1oc(-c2ccccc2)cc1C(=O)NCc1ccncc1 | – | – | – | – | – | ·
O=C(Nc1ccc(F)cc1)C1CCN(S(=O)(=O)c2ccc3[nH]c(=O)oc3c2)CC1 | – | – | – | – | – | ·
CCC(CC)=N/N=C/c1c(O)n(CC)c2cc(C3=NNC(=O)CC3)ccc12 | – | – | – | – | – | ·
O=C(c1ccc(COc2ccccc2Cl)o1)N1N=C(C(F)F)CC1(O)C(F)F (configuration not stated) | – | – | – | – | – | –
COc1ccc(OC)c(Nc2ncnc3c2cnn3-c2ccccc2)c1 | – | – | – | – | 71.0 | –
O=C(NC1CCCC1)c1ccc(COCC(F)(F)C(F)F)o1 | – | – | – | – | 73.0 | –
O=C1Nc2ccc(Br)cc2/C1=C/C1CC=CCC1 (configuration not stated) | – | – | – | – | – | ·
Cc1coc2c1c(C)cc1oc(=O)c(Cc3ccccc3)c(C)c12 | – | – | – | – | 66.0 | –
CC(C)CNC(=O)c1cccc(NC(=O)c2ccccc2-c2ccccc2C(=O)O)c1 | – | – | – | – | – | ·
COc1ccccc1N1C(=S)NC2CS(=O)(=O)CC21 (configuration not stated) | – | – | – | – | – | ·
NS(=O)(=O)c1ccc(NC(=O)CN2CCc3ccccc3C2)cc1 | – | – | – | – | 73.0 | –
COc1ccc(C(C)NC(=O)C2C(=O)NC3(C)CC2c2ccccc2O3)cc1 (configuration not stated) | – | – | – | – | – | ·
Cc1ccc(S(=O)(=O)NC2=NCN(CCOC(=O)c3ccccc3)CN2)cc1 | – | – | – | – | – | ·
N#Cc1ccsc1NC(=O)COC(=O)c1ccc(NC(N)=O)cc1 | – | – | – | – | 74.0 | –
CC1(C)CC(=O)C(C2C3=C(CC(C)(C)CC3=O)Oc3ccc4ccccc4c32)C(=O)C1 (configuration not stated) | – | – | – | – | 74.0 | –
O=C(O)c1c[nH]c2ccc(S(=O)(=O)N3CCN(c4ccc(F)cc4)CC3)cc2c1=O | – | – | – | – | – | ·
Cc1cc(C)cc(OCc2ccc(C(=O)N3N=C(C(F)F)CC3(O)C(F)F)o2)c1 (configuration not stated) | – | – | – | – | – | –
SMILES | MIN6 prolif | Myeloid diff MLP | Cardio protect | hiPSC survival | ABCB6 inh MLPCN | ABCB6 blocker 1
Cc1ccc(C)c(OCc2ccc(C(=O)N3N=C(C(F)F)CC3(O)C(F)F)o2)c1 (configuration not stated) | – | – | – | – | 63.0 | –
C=C1C(=O)O[C@@H]2[C@H]1CC[C@H](C)[C@]1(O)CCC(=O)[C@@]21C | – | – | – | – | – | ·
CC(=O)c1cccc(NC(=O)C(C)OC(=O)c2cccc(S(=O)(=O)N3CCN(C)CC3)c2)c1 (configuration not stated) | – | – | – | – | – | ·
O=C(COc1ccccc1Br)NCc1ccccn1 | – | – | – | – | – | ·
COc1ccc(C(C)(NC(C)=O)c2nc(-c3cccnc3)cs2)cc1 (configuration not stated) | · | – | – | – | – | ·
CN1CCN(C(=O)CCc2nnc3ccc(N4CCC5(CC4)OCCO5)nn23)CC1 | – | – | – | – | – | –
C[C@H](O)[C@@H]1CN2CCc3c([nH]c4ccccc34)[C@@H]2C[C@@H]1N(C)C(=O)c1ccco1 | · | – | – | – | – | ·
Cc1ccc(-c2csc3ncnc(N4CCN(S(=O)(=O)c5cccs5)CC4)c23)cc1 | – | – | – | – | 74.0 | –
O=C(COc1ccccc1)c1cn(CC(=O)N2CCOCC2)c2ccccc12 | – | – | – | – | – | ·
O=C(O)CCc1ccc(-c2ccc(Br)cc2)n1CC(=O)O | – | – | – | – | – | ·
O=C(CCc1nnc2ccc(N3CCC4(CC3)OCCO4)nn12)N1CCCCC1 | – | – | – | – | – | –
CCOC(=O)C1CCN(C(=O)CCc2nnc3ccc(N4CCN(C)CC4)nn23)CC1 | – | – | – | – | – | –
Cc1c(O)ccc2c(=O)c(-c3nncn3-c3ccccc3)coc12 | – | – | – | – | – | ·
NC(=S)Cc1nc2n(n1)Cc1ccccc1-2 | – | – | – | – | 70.0 | –
N#C/C(=C/c1ccc(Br)o1)C(N)=O | – | – | – | – | – | ·
CCN(C(=O)CSc1nnc(-c2ccc(F)cc2)c2ccccc12)C1CCS(=O)(=O)C1 (configuration not stated) | – | – | – | – | – | ·
CCN(CC)C1=CC(=[N+]2CCCC2)CC(C)(C)C1 | – | – | – | – | 67.0 | –
CCCCCCn1cc(CN2CC(N(C)CC)CS2(=O)=O)nn1 (configuration not stated) | · | – | · | – | – | ·
CC(=O)c1c(C)oc2ccc(NS(=O)(=O)c3ccc(F)cc3C)cc12 | – | – | – | – | 73.0 | –
COc1ccc(-c2nnc(SCC(=O)N3CCc4ccccc4C3)o2)cc1 | – | – | – | – | 56.0 | –
N#C/C(=C/c1ccc(-c2ccc(S(N)(=O)=O)cc2)o1)C(=O)Nc1ccccc1 | – | – | – | – | – | ·
O=C(c1ccc(COc2ccc(Br)cc2)o1)N1N=C(C(F)F)CC1(O)C(F)F (configuration not stated) | – | – | – | – | – | –
O=C(O)C1CCCCC1C(=O)Nc1ccc(S(=O)(=O)N2CCCCC2)cc1 (configuration not stated) | – | – | – | – | – | ·
O=C(c1cccs1)N1C[C@H](n2cc(-c3ccc(F)cc3)nn2)[C@@H](O)C[C@@H]1c1ccc(Cl)cc1 | · | – | – | – | – | ·
Cc1nc2ccc(N=NC3=C(O)CC(C)(C)CC3=O)cc2s1 | – | – | – | – | – | ·
COC(=O)c1ccc(CNC(=O)COc2ccccc2Br)o1 | – | – | – | – | 32.0 | –
